Test results: PubChem BioAssay (Tox21)
Records with an inconclusive call do not appear. Values without a mark were called inactive. The source made the active and inactive calls. Calls follow the shape of the dose curve; as a rule, active = well fitted cell-killing curve with a large enough effect in the repeat runs; inconclusive = weak or mixed curves, or effect the other way; inactive = no such curve, though single readings can be large or run the other way.
% is scaled to controls: 0 for no effect and ±100 for the full control effect; potency is read from the fitted curve at half-maximal effect.

Assay: qHTS assay for identifying genotoxic compounds that show differential cytotoxicity against isogenic chicken DT40 cell lines with known DNA damage response pathways - wild type cell line (AID 743012); also: nearly all actives have a fitted effect of over 60% in size
Settings: DT40 wild type chicken cells viability, CellTiter-Glo, 40 h; series mostly up to 68.4 µM; activity change, negative = cytotoxicity: at the top concentration
From the text: U.S. Tox21 Program National Center for Advancing Translational Sciences [NCATS] NIH Chemical Genomics Center [NCGC] U.S. Environmental Protection Agency [EPA] National Institutes of Environmental Health Sciences [NIEHS] National Toxicology Program [NTP] U.S. Food and Drug Administration [FDA] Tox21 Assay Overview: DNA repair pathways play a critical role in cellular homeostasis by repairing DNA damage induced by endogenous processes and xenobiotics. Isogenic chicken DT40 cell lines deficient in different DNA repair pathways can be used to identify genotoxic compounds and aid in characterizing the nature of the DNA damage induced. Two DNA repair-deficient cell lines with disrupted genes, Rad54/Ku70 or Rev3, were used to screen the Tox21 10K compound library. Possible genotoxicity was based on the presence of a significant increase in cytotoxicity in one or more of the DNA repair-deficient cell lines compared to that observed in the parental DNA repair-proficient cell line. CellTiter Glo viability assay (Promega, Madison, WI) was used to measure cell viability in these cells after compound treatment. This assay includes the data from the wild type cell line.
Tox21 Assay Protocol Summary: 300 DT40 wild type cells in 5 uL/well were dispensed into white, solid-bottom 1536-well plates using a Multidrop Combi (ThermoFisher Scientific, Waltham, MA) dispenser. After the assay plates were incubated at 37 C/5% CO2 for approximately 0.5 hour, 23 nL of compounds dissolved in DMSO, positive controls or DMSO only was transferred into the assay plate by a pintool work station (Kalypsys, San Diego, CA). The assay plates were incubated at 37 C/5% CO2 for 40 hours. After 5 uL per well of CellTiter-Glo reagent was added into each well of the assay plates, the plates were incubated for 30 min at room temperature and the luminescence intensity of the plates was measured using a ViewLux (PerkinElmer, Shelton, CT) plate reader.
With CN1C(CSCC(F)(F)F)Nc2cc(Cl)c(S(N)(=O)=O)cc2S1(=O)=O (stereo not given) the Potency was 11.9 µM (active).
With CC(C)(C(=O)c1cccnc1)c1cccnc1 the “activity change, negative = cytotoxicity” value was -0.378% [at 31.4 µM].
In the case of COc1cc(C(C)=O)ccc1OCCCN1CCC(c2noc3cc(F)ccc23)CC1, the Potency was 11.9 µM (active).
For CC[C@H]1OC(=O)[C@H](C)[C@@H](O[C@H]2C[C@@](C)(OC)[C@@H](O)[C@H](C)O2)[C@H](C)[C@@H](O[C@@H]2O[C@H](C)C[C@H](N(C)C)[C@H]2O)[C@](C)(O)C[C@@H](C)C(=O)[C@H](C)[C@@H](O)[C@]1(C)O, the Potency was “inactive”.
With CNCc1ccc(NC(=O)c2c[nH]c3c2C(=O)CCC3)cc1 the Potency was 61.1 µM (active).
With O=C(NC(Cc1cc(=O)[nH]c2ccccc12)C(=O)O)c1ccc(Cl)cc1 (stereo not given) the “activity change, negative = cytotoxicity” value was 0.935%.
With CCC1CCC(CCC(=O)O)C1 (stereo not given) the “activity change, negative = cytotoxicity” value was 1.89% [at 95 µM].
In the case of O=C1CC[C@@H](C(=O)O)N1, the “activity change, negative = cytotoxicity” value was -0.0292%.
For c1ccc(CCCc2ccncc2)cc1, the “activity change, negative = cytotoxicity” value was 21.7%.
With Nc1ccn([C@H]2CS[C@@H](CO)O2)c(=O)n1 the Potency was “inactive”.
For CC(C(=O)O)c1ccc(C(=O)c2cccs2)cc1 (stereo not given), the “activity change, negative = cytotoxicity” value was 0.118% [at 31.4 µM].
For CCOC(=O)C(C)O (stereo not given), the “activity change, negative = cytotoxicity” value was 7.15% [at 95 µM].
For CC(C)COC(=O)c1ccc(O)cc1, the “activity change, negative = cytotoxicity” value was -5.16%.
For C[C@@H]1[C@H](O)[C@@H](C)/C=C/C=C\C=C\C=C\C=C\C=C\C=C\[C@H](O[C@@H]2O[C@H](C)[C@@H](O)[C@H](N)[C@@H]2O)C[C@@H]2O[C@](O)(C[C@@H](O)C[C@@H](O)[C@H](O)CC[C@@H](O)C[C@@H](O)CC(=O)O[C@H]1C)C[C@H](O)[C@H]2C(=O)O (stereo in doubt), the “activity change, negative = cytotoxicity” value was 5.71%.
For O=C(O)c1ccc(O)cc1O, the “activity change, negative = cytotoxicity” value was 22.3% [at 95 µM].
For CCCCCCCCCCCCCC(=O)OCC(O)CO (stereo not given), the “activity change, negative = cytotoxicity” value was 4.56%.
For CC(C)(C)NCC(O)COc1cccc2c1C[C@H](O)[C@H](O)C2 (stereo not given in full), the “activity change, negative = cytotoxicity” value was 6.25% [at 31.4 µM].
With CC1=C2[C@@H]([C@H](C)CC[C@H]2/C=C(\C)C(=O)O)[C@H](O)C1 the “activity change, negative = cytotoxicity” value was -2.1%.
In the case of CCOC(=O)c1c(N)sc2c1CCN(Cc1ccccc1)C2, the Potency was 29.8 µM (active).
For O=CNNC=O, the “activity change, negative = cytotoxicity” value was 7.07% [at 95 µM].
For CC(C)N=C=NC(C)C, the “activity change, negative = cytotoxicity” value was 18%.
For CCCCCCC(O)CCCCCCCCCCC(=O)OC (stereo not given), the “activity change, negative = cytotoxicity” value was -4.85%.
For COc1ccc(-c2cc(C(F)F)nn2-c2ccc(S(N)(=O)=O)cc2)cc1F, the “activity change, negative = cytotoxicity” value was 7.34%.
For O=C(c1ccccc1)C1CCC1, the “activity change, negative = cytotoxicity” value was 10.5%.
With Cc1c(C2(c3cc(Br)c(O)c(Br)c3C)OS(=O)(=O)c3ccccc32)cc(Br)c(O)c1Br the Potency was 18.8 µM (active).
For Cc1ccc2nc(N)[nH]c(=O)c2c1Sc1ccncc1, the Potency was 1.88 µM (active).
With CCCCCCCCCCCSCC(=O)O the “activity change, negative = cytotoxicity” value was -0.611%.
In the case of O=NN(CCCl)C(=O)NCCCl, the “activity change, negative = cytotoxicity” value was 3.05%.
In the case of Cc1cccc(C)c1NC(=O)c1cc(S(N)(=O)=O)c(Cl)cc1O, the “activity change, negative = cytotoxicity” value was 2.28%.
With CC(C)Cc1ccc(CC(=O)O)cc1 the “activity change, negative = cytotoxicity” value was 13.9%.
With Nc1ccc(F)cc1 the “activity change, negative = cytotoxicity” value was -11.3% [at 95 µM].
For CC(=O)NCCO, the “activity change, negative = cytotoxicity” value was -3.58%.
With CCN(CC)C(=O)/C(C#N)=C/c1cc(O)c(O)c([N+](=O)[O-])c1 the “activity change, negative = cytotoxicity” value was 13.1%.
With CC(C)COC(=O)COc1cc(Cl)c(Cl)cc1Cl the “activity change, negative = cytotoxicity” value was 0.381%.
In the case of CCN(CC)c1ccc(C(=C2C=CC(=[N+](CC)CC)C=C2)c2ccc(S(=O)(=O)O)cc2S(=O)(=O)[O-])cc1, the Potency was 24.3 µM (active).
For COc1cc(NC(C)CCCN)c2ncccc2c1 (stereo not given), the Potency was 11.4 µM (active).
For CSSc1ccoc1C, the Potency was 19.2 µM (active).
With Cc1cc(CCC(=O)OCCOCCOCCOC(=O)CCc2cc(C)c(O)c(C(C)(C)C)c2)cc(C(C)(C)C)c1O the Potency was 26.6 µM (active).
For CC(C)CC(O)CC(C)C, the “activity change, negative = cytotoxicity” value was 28.2%.
For Cc1cccc2sc(N)nc12, the “activity change, negative = cytotoxicity” value was -9.62% [at 95 µM].
